Laboratory results from PubChem BioAssay (Tox21).
A number with no mark means an inactive call. Records with an inconclusive call do not appear. A call without a number means that no potency is given here. Active and inactive are the calls of the source. Calls come from the whole dose curve; as a rule, active = well fitted curve in the direction sought with a large enough effect in the repeat runs; inconclusive = weak or mixed curves; inactive = no such curve, though single readings can be large; an effect the other way counts as inactive or inconclusive.

How the values were obtained:
[1] = A CellTox Green Cytotoxicity Assay to monitor cytotoxicity in HEK293 cells - 32 hour (AID 1224881); note: nearly all actives have a fitted effect of over 40% in size; note: potency is the fitted concentration of half-maximal effect
Method in brief: (§1)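 Dead-cell fluorescence measured kinetically: asymmetric cyanine dye, HEK293, 600 cells/well, 5 h settle, 23 nL cpd/DMSO, 37 C, reads 0–40 h every 8 h.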

[2] = A CellTox Green Cytotoxicity Assay to monitor cytotoxicity in HepG2 cells - 0 hour (AID 1224882); note: nearly all actives have a fitted effect of over 35% in size; note: potency is the fitted concentration of half-maximal effect
Method in brief: (§2)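 First, HepG2 cells (600/well) mixed with reagent were plated; second, after 5 h at 37 C they received compounds via pintool; third, fluorescence was measured at 0 h through 40 h at 8 h intervals.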

[3] = A CellTox Green Cytotoxicity Assay to monitor cytotoxicity in HepG2 cells - 32 hour (AID 1224883); note: nearly all actives have a fitted effect of over 50% in size; note: potency is the fitted concentration of half-maximal effect
Method in brief: as §2

[4] = A CellTox Green Cytotoxicity Assay to monitor cytotoxicity in HEK293 cells - 8 hour (AID 1224884); note: nearly all actives have a fitted effect of over 35% in size; note: potency is the fitted concentration of half-maximal effect
Method in brief: as §1

[5] = qHTS RealTime-Glo MT Cell Viability Assay in HepG2 cells - 16 hour (AID 1224885); note: nearly all actives have a fitted effect of over 50% in size
Method in brief: (§3)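 Cells + NanoLuc/prosubstrate dispensed (600 cells/well) → 5 h at 37 C/5% CO2 → compounds in DMSO transferred → 40 h incubation at 37 C, luminescence read at 0, 8, 16, 24, 32, 40 h.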

[6] = qHTS RealTime-Glo MT Cell Viability Assay in HEK293 cells - 24 hour (AID 1224886); note: top concentration of the series differs between compounds; nearly all actives have a fitted effect of over 50% in size
Method in brief: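 Tox21 10K qHTS, HEK293, 600 cells/well, RealTime-Glo reagent co-dispensed with cells; 5 h preincubation, compound by pintool, 37 C, luminescence at 0–40 h.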

[7] = qHTS RealTime-Glo MT Cell Viability Assay in HEK293 cells - 8 hour (AID 1224887); note: top concentration of the series differs between compounds; nearly all actives have a fitted effect of over 50% in size
Method in brief: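 600 HEK293 cells per well, dispensed already mixed with RealTime-Glo MT reagents. Compound dosing came 5 h later. The same wells were read for luminescence at 0, 8, 16, 24, 32 and 40 h of exposure at 37 C.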

[8] = A CellTox Green Cytotoxicity Assay to monitor cytotoxicity in HEK293 cells - 16 hour (AID 1224888); note: nearly all actives have a fitted effect of over 35% in size; note: potency is the fitted concentration of half-maximal effect
Method in brief: as §1

[9] = qHTS RealTime-Glo MT Cell Viability Assay in HepG2 cells - 0 hour (AID 1224889); note: nearly all actives have a fitted effect of over 50% in size
Method in brief: as §3

[10] = A CellTox Green Cytotoxicity Assay to monitor cytotoxicity in HepG2 cells - 8 hour (AID 1224890); note: nearly all actives have a fitted effect of over 45% in size
Method in brief: as §2

SMILES | Potency [1] | Potency [2] | Potency [3] | Potency [4] | Potency [5] | Potency [6] | Potency [7] | Potency [8] | Potency [9] | Potency [10]
O=c1[nH]c2cc(C(F)(F)F)c(N3CCOCC3)cc2n(CP(=O)(O)O)c1=O | inactive | inactive | inactive | inactive | inactive | inactive | inactive | inactive | inactive | –
CCC(=O)OCc1ccc(OC)cc1 | inactive | inactive | inactive | inactive | inactive | inactive | inactive | inactive | inactive | –
O=C(c1ccccc1)C1CCC1 | 24.5 µM (active) | 38.9 µM (active) | 38.9 µM (active) | 38.9 µM (active) | inactive | inactive | inactive | 27.5 µM (active) | inactive | –
O=[N+]([O-])c1ccc2ncccc2c1 | inactive | inactive | inactive | inactive | inactive | inactive | inactive | inactive | inactive | –
CNc1c2c(nn1C)CCCC2 | inactive | inactive | inactive | inactive | inactive | inactive | inactive | inactive | inactive | inactive
CC/C=C\C/C=C\C/C=C\CCCCCCCC(=O)OCC | inactive | inactive | inactive | inactive | inactive | inactive | inactive | inactive | inactive | –
Cc1ccc(N(CCO)CCO)cc1 | inactive | inactive | inactive | inactive | inactive | inactive | inactive | inactive | inactive | –
C1=CCC2CC=CC2C1 (stereo not given) | inactive | inactive | inactive | inactive | inactive | inactive | inactive | inactive | inactive | inactive
Cc1ccc(S(=O)(=O)NC(=O)NC2CCCCC2)cc1 | inactive | inactive | inactive | inactive | inactive | inactive | inactive | inactive | inactive | –
CCc1ccc(C)cc1 | inactive | inactive | inactive | inactive | inactive | inactive | inactive | inactive | inactive | –
CCCCCCCCCCCC(=O)OCC(O)CO (stereo not given) | inactive | inactive | inactive | inactive | inactive | inactive | inactive | inactive | inactive | inactive
CCCCCCCCCCCSCC(=O)O | inactive | inactive | inactive | inactive | inactive | inactive | inactive | inactive | inactive | –
CCOCCC(=O)OCC | inactive | inactive | inactive | inactive | inactive | inactive | inactive | inactive | inactive | –
O=c1[nH][nH]c(=O)c2cc([N+](=O)[O-])ccc12 | inactive | inactive | inactive | inactive | inactive | inactive | inactive | inactive | inactive | inactive
CCCCCCCCCCCCCCCC(=O)OCC | inactive | inactive | inactive | inactive | inactive | inactive | inactive | inactive | inactive | inactive
CCN(CC)c1ccc(C(=C2C=CC(=[N+](CC)CC)C=C2)c2ccc(S(=O)(=O)O)cc2S(=O)(=O)[O-])cc1 | inactive | inactive | inactive | inactive | inactive | inactive | inactive | inactive | inactive | inactive
CC(=O)Oc1cccc(O)c1 | inactive | inactive | inactive | inactive | inactive | inactive | inactive | inactive | inactive | inactive
OCC(CO)n1cnc(-c2ccc(F)cc2)c1-c1ccnc(Oc2ccccc2)n1 | inactive | inactive | inactive | inactive | inactive | inactive | inactive | inactive | inactive | inactive
Cc1oc(=O)oc1COC(=O)[C@@H]1N2C(=O)[C@@H](NC(=O)[C@H](N)c3ccccc3)[C@H]2SC1(C)C | inactive | inactive | inactive | inactive | inactive | inactive | inactive | inactive | inactive | inactive
O=C(O)CCCc1c[nH]c2ccccc12 | inactive | inactive | 15.5 µM (active) | inactive | inactive | inactive | inactive | inactive | inactive | inactive
CCCCOCCOC(=O)c1cccnc1 | inactive | inactive | inactive | inactive | inactive | inactive | inactive | inactive | inactive | inactive
CCO[Si](C)(CCCOCC1CO1)OCC (stereo not given) | inactive | inactive | inactive | inactive | inactive | inactive | inactive | inactive | inactive | inactive
CC(=O)OCC(C)C | inactive | inactive | inactive | inactive | inactive | inactive | inactive | inactive | inactive | inactive
Cc1c[nH]c2ccccc12 | inactive | inactive | inactive | inactive | inactive | inactive | inactive | inactive | inactive | inactive
